# Source: PubChem (National Center for Advancing Translational Sciences (NCATS))
# Compounds with a hit are over-represented: about 19% of the library has one in this group of screens.
# KB-3-1 tox – qHTS assay for MDR1-selective chemotherapeutics: Primary screen using the parental adenocarcinoma cell KB-3-1. KB-3-1 viability, CellTiter-Glo ATP luminescence, 72 h. Potency, µM (series often up to 46.1 µM), most hits filed as cytotoxic. hit rate 1.4% among 400,000. AID 1347075, 2019; note: nearly all actives have a fitted effect of over 60% in size
#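 Here the drug-naive KB-3-1 line serves as comparator for MDR sub-line selectivity; cells received compound titrations, 72 h at 37 °C, then CellTiter-Glo readout.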
# KB-V1 MDR tox – qHTS assay for MDR1-selective chemotherapeutics: Primary screen using the drug-selected MDR subline cells KB-V1; KB-V1 MDR cells viability, CellTiter-Glo, 72 h; Potency, µM (series often up to 46.1 µM), actives largely listed as cytotoxic; hit rate 3.4% among 400,000; AID 1347076, 2019; note: nearly all actives have a fitted effect of over 60% in size
#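 Cells of the MDR subline KB-V1 are plated, dosed with compound at multiple concentrations, and incubated 72 h at 37 degrees C; CellTiter-Glo is then added and luminescence read after 10 min.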
# HT1080 IDH1KD tx – qHTS for induction of synthetic lethality in tumor cells producing 2HG: qHTS for the HT-1080-IDH1KD cell line | HT-1080 IDH1 knockdown viability, ATP luminescence, 48 h | hit rate 2% among 360,000 | Potency, µM (doses to about 46.1 µM), most hits filed as cytotoxic
#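 HT-1080-IDH1KD cells (IDH1 knocked down), 750/well in RPMI with 5% FBS, treated with compound 48 h at 37 degrees C. Viability by CellTiter-Glo luminescence, normalised to DMSO and no-cell wells; concentration-response curves classed.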
# TDP1 cell CPT – qHTS for Inhibitors of human tyrosyl-DNA phosphodiesterase 1 (TDP1): qHTS in cells in presence of CPT | Potency, µM (top dose mostly 46.2 µM), most hits filed as inhibitors | hit rate 12% among 420,000 | chicken DT40 Tdp1-/-;hTDP1 cells + 20 nM CPT, ATP luminescence, 48 h | AID 686979, 2013; note: nearly all actives have a fitted effect of over 55% in size
#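 Chicken DT40 Tdp1-/- cells complemented with human TDP1, 400 cells/well, exposed to compounds plus 20 nM camptothecin for at least 48 h at 37 C; viability read as ATP content by CellTiter-Glo luminescence.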
# HT1080-NT tox – qHTS for induction of synthetic lethality in tumor cells producing 2HG: qHTS for the HT-1080-NT fibrosarcoma cell line; HT-1080-NT fibrosarcoma viability, CellTiter-Glo ATP luminescence, 48 h; Potency, µM (highest dose often 46.1 µM), most hits filed as cytotoxic; hit rate 1.6% among 360,000; AID 686970, 2013;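 note: NT is the 2HG producing partner of a matched IDH1 knockdown line; nearly all actives have a fitted effect of over 55% in size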
#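 750 cells/well, RPMI + 5% FBS; 2 h settle, compound pin-transfer, 48 h at 37 degrees C. CellTiter-Glo 10 min RT, luminescence. Normalized to DMSO and media-only wells.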
# TDP1 cell noCPT – qHTS for Inhibitors of human tyrosyl-DNA phosphodiesterase 1 (TDP1): qHTS in cells in absence of CPT; DT40 Tdp1-/- hTDP1 cells, no CPT, ATP luminescence, 48 h; Potency, µM (series often up to 46.2 µM), actives largely listed as inhibitors; hit rate 15% among 420,000; note: nearly all actives have a fitted effect of over 55% in size
#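 Compound effects on proliferation are scored in DT40 Tdp1-/-;hTDP1 cells in the absence of CPT. ATP levels (CellTiter-Glo luminescence) are recorded after a ≥48 hr, 37 °C incubation.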
# Numbers stand for hits; i = inactive; ? = inconclusive; nt = not tested or not shown; [ ] = another dose, or the depositor's remark. Calls come from the whole dose curve; as a rule, active = well fitted curve in the direction sought with a large enough effect; inconclusive = small, poorly fitted or top-dose-only effect, or another doubt; inactive = no such curve, though single readings can be large; an effect the other way counts as inactive or inconclusive.
SMILES,KB-3-1 tox,KB-V1 MDR tox,HT1080 IDH1KD tx,TDP1 cell CPT,HT1080-NT tox,TDP1 cell noCPT
COc1ccccc1[N+](=O)[O-],i,i,i,i,i,i
CCC(=O)OC(OP(=O)(CCCCc1ccccc1)CC(=O)N1C[C@H](C2CCCCC2)C[C@H]1C(=O)O)C(C)C (some centres not stated),nt,nt,nt,i,nt,i
CCCCn1c(-c2ccc([N+](=O)[O-])cc2)n[nH]c1=S,i,i,i,i,i,i
COc1ccc(-c2cc(CCC(=O)N3CCN(c4cc(C)ccc4C)CC3)[nH]n2)cc1,i,i,i,?,i,23µM
CCC(C(=O)Nc1cc(F)ccc1F)n1nc(C)c2c(C)n(-c3ccc(C)cc3)nc2c1=O (configuration not stated),?,?,i,14.6µM,i,16.4µM
Cc1c(C(=O)N(Cc2ccc(N(C)C)cc2)CC2CCCO2)oc2ccccc12 (configuration not stated),i,i,i,23µM,i,23µM
COc1cc(/C=N/NC2=NC(C)(C)Cc3ccccc32)cc(OC)c1OC,?,i,i,?,i,20.6µM
Cc1nc(C(=O)N2CCCC(C(=O)c3cccc(OC(C)C)c3)C2)cs1 (configuration not stated),i,?,i,10.3µM,i,14.6µM
N#CCC(=O)N/N=C/c1ccc(Sc2nc3ccccc3s2)o1,i,?,i,i,i,i
CC(=O)c1c(C)[nH]c(C(=O)N2CCN(c3ccc(F)cc3)CC2)c1C,i,?,10µM,14.1µM,?,?
Cc1ccc(NC(=O)c2ccc(S(=O)(=O)NCc3ccco3)cc2)cc1,i,i,i,i,?,i
O=C(NCc1ccccc1Cl)C1CCN(S(=O)(=O)N2CCCCCC2)CC1,i,i,i,?,i,17.8µM
Fc1ccccc1Sc1ccccc1CNC1=NCCN1,i,i,i,21µM,i,13µM
COc1cccc(Cn2c(-c3nonc3NC(C)=O)nc3ccccc32)c1,nt,nt,nt,13µM,nt,13µM
Cc1cccc(CCNC(=O)c2cc(S(=O)(=O)N3CCCCC3)c[nH]2)c1,i,i,i,18.4µM,i,?
CC(=O)C1=CCC(c2ccc(C)cc2)N(S(=O)(=O)c2ccc(C)cc2)C1 (configuration not stated),i,?,i,?,i,?
CC1=CC2=NC(=O)/C(=C\c3cc(C)n(-c4ccccc4)c3C)C(=N)N2O1,?,i,i,i,i,i
Cc1cc(C)cc(Nc2cc(C(=O)NC3CCC(C)CC3)c3ccccc3n2)c1 (configuration not stated),i,i,nt,?,nt,9.2µM
CCOc1ccc(C(=O)NCC(=O)N2CCC3CCCCC3C2)cc1OCC (configuration not stated),i,?,i,i,i,i
Cc1cn(C2CC(O)C(O)C(CO)O2)c(=O)[nH]c1=O (configuration not stated),i,i,i,i,i,i
Cc1ccc(-c2nc3sc4c(c3c(=O)n2N)CC(C)(C)OC4)cc1,?,i,i,i,i,?
ClC(Cl)(Cl)c1nc(N/N=C/c2ccncc2)c2ccccc2n1,i,i,i,i,i,?
CCc1nc2ccc(C(=O)N3CCN(S(=O)(=O)CC)CC3)cn2c1N(CC)Cc1cccc(Br)c1,i,i,i,23µM,i,?
Cc1ccc(CCNC(=O)C(C)n2nc(C)c3c(C)n(-c4ccc(C)cc4)nc3c2=O)cc1 (configuration not stated),i,?,nt,20.6µM,nt,20.6µM
O=S(=O)(Nc1cccnc1)c1cccnc1,?,i,i,i,i,i
SMILES,KB-3-1 tox,KB-V1 MDR tox,HT1080 IDH1KD tx,TDP1 cell CPT,HT1080-NT tox,TDP1 cell noCPT
COc1ccc(NC(=O)c2cnc(SC)nc2)cc1,16µM,?,?,15µM,?,12µM
Cc1ccc(S(=O)(=O)NCC(=O)OCC(=O)N(CCC#N)c2ccccc2)cc1,i,i,i,i,i,i
c1ccc(-c2cc(-c3nn4c(-c5ccco5)nnc4s3)c3ccccc3n2)cc1,i,i,?,7.1µM,i,4.5µM
Cc1ccc(Cn2c(C(C)Nc3nc(-c4ccc(C)cc4)cs3)nc3cc(Cl)c(Cl)cc32)cc1 (configuration not stated),i,i,i,?,i,i
C/C(=N/Nc1ccc(F)cc1)c1ccc(Cl)s1,i,i,i,i,i,i
COc1ccc(NS(=O)(=O)c2cccc(C(=O)N3CCC3)c2)cc1,i,i,i,i,i,i
COC(=O)c1cc(OC)c(OC)c(OC)c1NC(=O)c1cc(=O)n(C)c(=O)n1C,i,i,nt,i,nt,i
COc1ccc(CCNC(=O)c2ccc(Cn3c(=O)c4ccccc4n(Cc4ccccc4Cl)c3=O)cc2)cc1OC,i,i,nt,i,nt,i
CC(=O)/C(C#N)=C1\NC(=O)C(Cc2cc(Cl)ccc2Cl)S1 (configuration not stated),15µM,6.5µM,?,?,23µM,3.3µM
Cc1cccc(C)c1NC(=O)CN1CCC(Cc2ccccc2)CC1,i,i,i,21µM,i,13µM
O=S1(=O)CCOC[C@H](CC2CCCCC2)N1Cc1ccccc1F,i,i,i,?,i,20µM
O=C(/C=C/c1ccccc1Cl)N(Cc1ccc(Cl)cc1)C1CCS(=O)(=O)C1 (configuration not stated),i,?,?,?,i,?
CCCN1C(=O)c2[nH]nc(-c3cc(Cl)c(C)cc3O)c2C1c1ccc(O)c(OC)c1 (configuration not stated),i,i,16.4µM,?,?,?
Cc1cccc(Cc2c(C)nc3nc(SCc4cccc(F)c4)nn3c2C)c1,i,i,nt,21µM,nt,?
Cc1ccc(-c2nc(NCCCN(C)C)c3ccccc3n2)cc1,i,i,?,i,?,?
